Compound activity as filed in PubChem.
The sample as a whole holds a higher share of hits than the screen did.
hDAT+cocaine: changed human dopamine transporter uptake under cocaine IC80; Q01959; LLC-PK1 hDAT cells, [14C]-dopamine uptake with cocaine IC80; actives deviate in either direction; B-score at 10 µM; hit rate 1.3% among 110,000; AID 449768;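 active means Z score or B-score, a plate-position-corrected score, falls beyond the plate's 99.7% confidence bounds, in either direction; inactive means both scores lie inside the 99.7% bounds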;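 further: scored against the spread of the other compound wells on the same plate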
D1 allo mod: allosterically modulates the human D1 dopamine receptor; P21728; HEK293 D1, CRE-luciferase, dopamine EC30 potentiation; actives deviate in either direction; B-score at 10 µM; hit rate 5.9% among 58,000; AID 641;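 active means luminescence count or its row- and column-corrected plate score outside the 99.7% band of the plate's sample wells, on either side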
Target sequence (P21728 whole entry, looked up): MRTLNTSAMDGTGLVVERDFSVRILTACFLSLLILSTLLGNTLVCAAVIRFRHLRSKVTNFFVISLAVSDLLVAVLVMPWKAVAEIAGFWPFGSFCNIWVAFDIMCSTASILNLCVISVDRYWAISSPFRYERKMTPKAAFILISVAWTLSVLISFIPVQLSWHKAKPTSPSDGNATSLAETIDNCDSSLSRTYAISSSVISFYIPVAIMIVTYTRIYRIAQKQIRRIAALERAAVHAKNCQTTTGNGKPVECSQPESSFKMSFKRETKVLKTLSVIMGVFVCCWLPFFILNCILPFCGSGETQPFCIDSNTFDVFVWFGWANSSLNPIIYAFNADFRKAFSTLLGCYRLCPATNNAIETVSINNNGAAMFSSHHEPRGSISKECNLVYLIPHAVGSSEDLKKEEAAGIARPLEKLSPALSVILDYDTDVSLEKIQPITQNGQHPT
EphB4 antag: blocks human EphB4 binding to ephrin-B2 | P54760 | EphB4 LBD / TNYL-RAW-Alexa532 peptide, fluorescence polarization | inhibition, % at 7 µM | hit rate 0.15% among 97,000 | AID 720;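 active means inhibition above the screen-wide mean inhibition plus 3 SD, cut at about 15% in these data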;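 further: 0% = DMSO wells and 100% = excess unlabeled TNYL-RAW peptide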
An asterisk follows results filed as active; nt = no result shown.

SMILES	hDAT+cocaine	D1 allo mod	EphB4 antag
Cc1cc(=O)n(CC(C)C)c(O)c1C#N	0.338	-0.254	16.6*
CCCc1nnc2n1N=C(c1ccc(-c3cc(Cl)ccc3Cl)o1)CS2	-0.782	-0.476	-1.8
O=C(CN1CCCCC1)N1CCCc2ccccc21	-0.0924	nt	8.8
COc1ccc(C(C#N)Nc2ccccc2)cc1 (centres undefined)	4.57*	nt	3.0
O=C(c1ccccc1)N1CCN(C(=O)c2ccccc2Br)CC1	-7.74*	-1.08	4.1
O=c1cc(CN2CCOCC2)nc(C2CC2)[nH]1	-7.21*	nt	-2.2
Cc1noc(C)c1COC(=O)c1ccccc1Sc1ccccc1C#N	-0.159	0.0357	7.0
COc1ccc(C(=O)Nc2nc(-c3cccs3)c(NC(C)=O)s2)cc1	-1.47	nt	-0.7
CC1=C(C#N)C(C(F)(F)F)(C(F)(F)F)N=C(c2ccco2)N1	-2.31	0.229	5.4
CCCC[C@@H]1CNC(=O)C(=O)N1CCc1cccc2ccccc12	1.45	nt	nt
CCOC(=O)C1=C(C)C(c2ccccc2OC)NC(=S)N1 (centres undefined)	nt	nt	-2.1
CC(C)(C)CC(=O)Nc1nnc(C(F)(F)F)s1	2.83*	nt	6.2
COCCOC(=O)C1=C(C)N=C2SCCC(=O)N2C1c1ccc(OC(=O)c2ccco2)cc1 (centres undefined)	-0.544	2.27	1.8
CCN(CC)c1ccc(NC(=O)OC)cc1	0.0327	nt	-1.1
Cc1ccc(C(=O)Nc2ccon2)cc1S(=O)(=O)N1CCCC1	-0.203	nt	-2.7
CS(=O)(=O)N(CC(=O)N1CCN(c2ccc(F)cc2)CC1)c1ccc(F)c(Cl)c1	0.195	nt	5.6
Cc1nc(CS(=O)c2ccc(Cl)cc2)cc(NCc2ccc(Cl)cc2Cl)n1 (centres undefined)	2.65*	nt	-2.6
COc1ccc(S(=O)(=O)N(CC(=O)N/N=C/c2cccs2)c2cc(C)cc(C)c2)cc1OC	0.983	nt	3.1
O=C1CCCN1c1ccc(S(=O)(=O)NCCOc2ccccc2)cc1	-0.457	nt	-7.0
COc1ccc(NC(=O)CSc2nnc(Cc3cccn3C)n2-c2ccc(OC)cc2)cc1	-0.0233	0.587	nt
COCCCNS(=O)(=O)c1ccc2c(c1)OCCO2	0.43	1.48	nt
N#Cc1c(N)c(C(=O)c2ccccc2)n2c1CCC2	0.18	-0.245	-1.1
CCC(=O)N1CCN(c2ccc(NC(=O)COc3ccccc3Cl)cc2)CC1	-0.032	nt	1.0
CCn1c(CNC(=O)COc2ccc(C(C)C)cc2)nnc1SCC(=O)Nc1ccccc1C(C)C	2.44*	nt	-1.2
CCCCNC(=O)C1CCCN1C(=O)NC1CCCCC1 (centres undefined)	-7.87*	nt	-1.3
SMILES	hDAT+cocaine	D1 allo mod	EphB4 antag
Cc1ccc(C)n1-n1c(C)nc2scc(-c3cccs3)c2c1=O	-0.346	1.9	nt
CCOc1ccccc1N(CC(=O)Nc1ccccc1C(=O)O)S(C)(=O)=O	-0.193	-1.13	0.7
CCOCCCNC(=O)C(c1ccc(Cl)cc1)N1CCN(c2ccccc2)CC1 (centres undefined)	0.291	-0.484	nt
COC(=O)[C@@]1(Cc2ccc(OC)cc2)[C@H]2c3cc(C(=O)N4CCCC4)n(CCSCCO)c3C[C@H]2CN1C(=O)c1ccccc1	-0.381	nt	nt
CC(C)n1nc(Cc2cccc3ccccc23)c(C#N)c1N	0.138	nt	nt
CN(C(=O)OC(C)(C)C)c1ccc(-c2nc3ccccc3s2)cc1	-0.216	nt	nt
CC1(C)C(=O)N(OCc2ccccc2)C(C)(C)C(=O)N1OCc1ccccc1	nt	nt	0.2
CCOC(=O)c1nc(N)c(=O)n(-c2ccc(C)cc2)n1	-0.545	nt	7.1
COc1ccc(CC(=O)Nc2cccc(/C(C)=N/NC(=O)c3cccc([N+](=O)[O-])c3)c2)cc1	0.578	nt	6.2
Nc1nonc1C(=O)NCCNCc1ccccc1OCc1ccccc1F	-0.0217	-2.25	-11.1
CCOc1ccc(NC(=O)c2ccco2)cc1	-0.747	-4.84*	-6.8
O=C1C(c2ccccc2)SC(=Nc2ccccc2)N1S(=O)(=O)c1ccccc1 (centres undefined)	-0.176	nt	-4.0
CN1CCN(S(=O)(=O)c2ccc(NC(=O)c3ccc(Br)s3)cc2)CC1	0.289	-3.95*	-1.1
CCCCn1c(=O)[nH]c(=O)c2c1nc(COc1ccc(C#N)cc1)n2CCC	-0.109	0.517	-1.8
Cc1noc(C)c1S(=O)(=O)NCC(=O)O	2.27*	0.503	-4.2
CCCn1c(=O)c(C(=O)NCc2ccccn2)c(O)c2ccccc21	0.632	3.9	-1.0
CCOC(=O)c1ccc(CC(=O)c2ccc(O)cc2O)o1	-0.729	nt	-0.6
COc1ccc(-c2nnc(SCC(=O)NCc3cccs3)n2C(C)C)cc1	0.0872	nt	2.9
CC(=O)c1cccc(NC(=O)Cc2cccs2)c1	-0.119	-0.117	nt
CCOC(=O)Cn1nc(C)n(-c2ccccc2)c1=O	-1.3	nt	-1.3
Cc1cccc(C)c1NC(=O)CSc1nnc(-c2ccoc2C)n1CCc1ccccc1	1.43	-0.15	-4.0
Clc1ccccc1-c1ccc(CN2CCN(c3ccccc3)CC2)o1	nt	nt	-1.5
COC(=O)Nc1sccc1C(=O)Nc1sccc1C(=O)OC	1.48	nt	-5.5
COc1ccc(N2CCN(c3nc4c(c(=O)[nH]c(=O)n4C)n3Cc3ccccc3Cl)CC2)cc1	nt	1.12	nt
Cc1cccc(NC(=O)c2ccc(S(=O)(=O)N(C)C)cc2)c1	3.06*	-1.19	2.7
SMILES	hDAT+cocaine	D1 allo mod	EphB4 antag
COc1cc(NC(=O)c2ccco2)c(OC)cc1NC(=O)c1cc(OC)c(OC)c(OC)c1	0.183	-2.26	-4.0
Cn1cc(S(=O)(=O)N2CCN(c3ccccc3)CC2)c(=O)n(C)c1=O	-0.709	nt	15.9*
CCOc1ccccc1N(CC(=O)N1CCCCCC1)S(C)(=O)=O	0.0586	-3.82*	-2.6
Cc1ccccc1Nc1nc(CSc2nnnn2-c2ccccc2)cs1	-7.97*	nt	-3.3
C/C=C(\C)CN1CCc2cc(OC)c(OC)cc2C1	-0.0494	-1.13	-1.0
CCn1c(NC2CCCCC2)nc2ccccc21	0.407	-3.39*	-3.4
Cc1cc(C(=O)CN2C(=O)c3ccccc3S2(=O)=O)c(C)n1CC1CCCO1 (centres undefined)	0.627	-5.74*	nt
Cc1cc(NCCCn2ccnc2)n2ncc(-c3ccc(Cl)cc3)c2n1	4.08*	nt	0.7
CCn1c(SCC(=O)N2CCCc3ccccc32)nc2ccccc2c1=O	3.14*	1.55	1.4
O=C1c2cccnc2C(Nc2ccc(S(=O)(=O)N3CCCCC3)cc2)N1Cc1ccccc1 (centres undefined)	1.04	-1.45*	-3.7
Cc1ccc(C)c(S(=O)(=O)N2CCN(CC(=O)N3CCc4ccccc4C3)CC2)c1	0.305	nt	-3.4
COc1ccc(-c2ccc3oc(-c4ccsc4)cc3c2)cc1	0.929	nt	nt
CCOc1ccccc1CN1C(=O)c2ccccc2C1C(=O)NC(C)CC (centres undefined)	0.751	nt	-13.0
COc1cccc(NC2=NC3(CCCCC3)N=C(N)N2)c1	0.185	-2.73*	0.3
COC(=O)CC(=O)Cc1nc(N)nc(Nc2ccc(C)c(C)c2)n1	0.457	-5.45*	nt
O=C(NCc1nc2ccccc2[nH]1)C1=C[C@H](C2CCCCC2)C[C@H](OCCCCO)O1	1.88*	nt	nt
Cc1ccc(CN2CCN(Cc3ccccc3C(F)(F)F)CC2)cc1	-0.0226	nt	2.8
O=c1c2c(nc3cc(-c4ccc(F)cc4)[nH]n13)CCCC2	-0.569	-5.29*	-1.6
